GDH-TPI counter: counter-screen for M. tuberculosis FBA inhibitors: GDH-TPI coupled enzymes; GDH-TPI coupled enzyme counterscreen, NADH absorbance; inhibition, % at 4.8 µM; hit rate 1.2% among 360,000; AID 588335;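 also: 0% = DMSO wells and 100% = wells lacking the enzyme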
Vc quorum ag: quorum light induction in luxS cqsA deficient V. cholerae; AID 588436; activation, % at 18.7 µM; hit rate 0.16% among 350,000; V. cholerae BH1578 lux reporter, luminescence, 6 h; in the data active = activation mostly above about 9.7%, no sharp cut-off
FBA Mtb inh: Mtb fructose-bisphosphate aldolase inhibition. hit rate 2.3% among 360,000. purified M. tuberculosis FBA, fluorescence read-out. inhibition, % at 1 µM. P9WQA3; in the data active = inhibition above about 27%;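 also: 0% = vehicle and 100% = reference inhibitor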
CCHF vOTU inh-1: CCHFV vOTU protease inhibition | Pep-AMC fluorescence | inhibition, % at 11.5 µM | hit rate 0.55% among 370,000 | AID 651958; also: 0% = vehicle wells with enzyme and 100% = no enzyme wells
CCHF vOTU inh-2: CCHFV vOTU protease inhibition, confirmation; Recombinant CCHFV vOTU, Pep-AMC fluorescence; AID 686976; inhibition, % at 11.5 µM; hit rate 17% among 1,900; shares compounds with CCHF vOTU inh-1
The depositor's hits bear a star; i = inactive; x = no result shown. Shown are actives, neighbours in structure and some others; about 3.9% of the full set was active somewhere. Rule as the data show it, unless noted: active = inhibition above about 30%; inactive = the rest.

SMILES	GDH-TPI counter	Vc quorum ag	FBA Mtb inh	CCHF vOTU inh-1	CCHF vOTU inh-2
O=C1NCCN/C1=C\C(=O)c1cccc(Br)c1	10.8	-0.4	1.1	8.3	x
CCc1ccc([C@@H]2CC=C(C(=O)O)[C@H](c3ccc(C)cc3)N2S(=O)(=O)c2ccc(C)cc2)cc1	-0.9	i	-0.7	31.8*	15.9
CCN(CC)S(=O)(=O)c1cc(NC(=O)CN2C(=O)NC(C)(c3ccccc3)C2=O)ccc1C (stereo not given)	17.1	-3.3	-0.6	34.2*	3.7
O=C(NC1CCCC1)c1ccc(CS(=O)Cc2ccc(Cl)cc2)o1 (stereo not given)	-3.4	i	-5.5	9.0	x
COc1cc(/C=C2/C(=O)N(c3ccc([N+](=O)[O-])cc3)N=C2N2CCOCC2)ccc1O	38.8*	-0.3	-6.5	115.3*	8.1
CN(C(=O)CSc1nccc(=O)[nH]1)C1CCCCC1	0.0	i	5.8	38.4*	-13.7
O=C(Cn1cnc2c(OCc3ccccc3)ncnc21)NCCCN1CCCC1=O	4.5	i	0.0	30.1*	3.1
O=C(c1ccc(F)cc1)N1CCN(c2ccc(N3CCOCC3)nn2)CC1	2.5	-0.4	21.2	-44.8	x
O=C(O)c1cc(-c2cccc3ccccc23)nc2ccccc12	0.0	0.1	11.3	9.7	x
O=C(COc1ccc2ccccc2c1)NNC(=O)c1ccc([N+](=O)[O-])cc1	9.9	-0.2	-0.2	0.3	x
O=C(O)c1cccc(NC(=S)N/N=C/c2ccccc2OCc2ccc(Br)cc2)c1	16.9	i	-4.5	30.3*	12.0

Bioassay records from PubChem.
